{"source": "PubChem BioAssay AID540296", "about": "(Southern Research Specialized Biocontainment Screening …, 2011)", "experiment": "MDCK cell cytotoxicity, dose response, cytotoxicity control (AID 540296)", "note": "Measured potencies and affinities stand elsewhere. Calls of active or inactive are those of the source. How the calls were made is not given here."}
{"smiles": "Cc1ccc(N2C(=O)C(CC(=O)Nc3cccc(F)c3)N(C3CC3)C2=O)cc1", "note": "(configuration not stated)", "values": [{"measurement": "outcome", "value": "inactive"}]}
{"smiles": "CN(C)c1cccc2c(C=C(C#N)C#N)ccc(N(C)C)c12", "values": [{"measurement": "outcome", "value": "inactive"}]}
